Data as given in PubChem BioAssay (EPA / NIEHS).
Active and inactive are the calls of the source. The calls were made as follows: active = hit-call score of the fitted dose curve at least 0.9, where 1 is the maximum; inactive = score below 0.9.

Legend:
[1] = ATG_GLI_CIS: Attagene CIS-FACTORIAL HepG2 Assay for human Zinc Finger Protein GLI1 (AID 2282945); conditions: HepG2, Attagene cis-factorial reporter mRNA, GLI element; actives raise or lower the signal
In short: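 Transiently transfected HepG2 cells report endogenous transcription factor activity via cis-element-driven reporter units. After 24 h compound exposure, reporter mRNA was measured by RT-PCR with capillary electrophoresis; bidirectional fitting against DMSO baseline.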

[2] = molecular target: Bile acid receptor (Homo sapiens) (UniProt Q96RI1); assay: ATG_IR1_CIS: Attagene CIS-FACTORIAL HepG2 Assay for human Nuclear Receptor Subfamily 1 Group H Member 4 (NR1H4), IR1 submotif (AID 2282946); conditions: IR1 reporter transcription, actives raise or lower the signal
In short: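 HepG2 cells transiently transfected with multiple cis-promoter-driven reporter units to measure endogenous transcription factor activity; 24 h exposure. Reporter mRNA read by RT-PCR, FAM labelling, HpaI digestion and capillary electrophoresis. Bidirectional fit versus DMSO.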

[3] = ATG_ISRE_CIS: Attagene CIS-FACTORIAL HepG2 Assay for human Interferon Regulatory Factor 1 (IRF1) binding to an Interferon-Stimulated Response Element (ISRE) (AID 2282948); conditions: HepG2 ISRE cis-reporter (Attagene), mRNA transcription readout; actives raise or lower the signal
In short: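 HepG2 cells transiently transfected with multiplexed cis-promoter reporter units; after 24 h compound exposure, reporter mRNA quantified by RT-PCR, FAM labelling, HpaI digestion and capillary electrophoresis. Bidirectional fit versus DMSO baseline.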

[4] = ATG_M_32_CIS: Attagene CIS-FACTORIAL HepG2 Assay for M32 Transcription Factor (Internal Marker) (AID 2282949); conditions: HepG2 Attagene cis-factorial M32 reporter, mRNA; actives raise or lower the signal;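 also: background control marker of the multiplexed CIS panel rather than a real target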
In short: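 Fluorescent capillary electrophoresis peaks of HpaI-digested, FAM-labelled RT-PCR reporter products give the signal. Source: transiently transfected human liver HepG2 cells, 24 h after chemical dosing; bidirectional fitting against DMSO.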

[5] = ATG_M_06_CIS: Attagene CIS-FACTORIAL HepG2 Assay for M06 Transcription Factor (Internal Marker) (AID 2282950); conditions: HepG2 Attagene CIS-FACTORIAL M06 internal marker reporter; actives raise or lower the signal
In short: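 Internal background marker within multiplexed cis-reporter HepG2 system. Cells transiently transfected, dosed 24 h; reporter mRNA measured by RT-PCR, HpaI digestion and capillary electrophoresis. Bidirectional fit relative to DMSO.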

[6] = molecular target: Hypoxia-inducible factor 1-alpha (Homo sapiens) (UniProt Q16665); assay: ATG_HIF1a_CIS: Attagene CIS-FACTORIAL HepG2 Assay for human Hypoxia Inducible Factor 1 (HIF1A) (AID 2282951); conditions: HepG2 Attagene cis-factorial HIF1a reporter transcription; actives raise or lower the signal
In short: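 HepG2, transient cis-reporter library, 24 h dosing. RNA → RT (oligo dT) → PCR → 6-FAM primer extension → HpaI → CE. Bidirectional curve fit vs DMSO.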

[7] = molecular target: Hepatocyte nuclear factor 6 (Homo sapiens) (UniProt Q9UBC0); assay: ATG_HNF6_CIS: Attagene CIS-FACTORIAL HepG2 Assay for human Hepatocyte Nuclear Factor 6 (HNF6) (AID 2282952); conditions: HepG2 Attagene cis-factorial HNF6 reporter transcription; actives raise or lower the signal
In short: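 Transiently transfected HepG2 cells expressing cis-regulated reporter transcription units were exposed to chemical for 24 h in a 24-well format. Reporter transcript abundance was determined by fluorescence capillary electrophoresis.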

[8] = molecular target: Heat shock factor protein 1 (Homo sapiens) (UniProt Q00613); assay: ATG_HSE_CIS: Attagene CIS-FACTORIAL HepG2 Assay for human Heat Shock Transcription Factor 1 (HSE) (AID 2282953); conditions: HepG2 HSE cis-reporter, Attagene RNA transcription; actives raise or lower the signal
In short: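 HepG2 cells transfected with cis-promoter reporter units sensing endogenous transcription factor activity; reporter mRNA quantified 24 h post-dose by RT-PCR and capillary electrophoresis of 6-FAM-labelled products. Bidirectional fitting against DMSO.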

[9] = ATG_MRE_CIS: Attagene CIS-FACTORIAL HepG2 Assay for human Metal Responsive Element (MRE) (AID 2282954); conditions: HepG2 MRE cis-reporter transcription, Attagene multiplex; actives raise or lower the signal
In short: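 HepG2 cells transiently transfected with cis-element-driven reporter units; mRNA measured 24 h after dosing. Reporter transcripts quantified by RT-PCR, FAM labelling, HpaI digestion and capillary electrophoresis; bidirectional fit versus DMSO.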

[10] = ATG_PBREM_CIS: Attagene CIS-FACTORIAL HepG2 Assay for human Phenobarbital-responsive Enhancer Module (PBREM) (AID 2282955); conditions: HepG2 PBREM cis-reporter, Attagene multiplexed transcription; actives raise or lower the signal
In short: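 HepG2, transient MRTU transfection, 24 h dosing; RNA → oligo(dT) RT → PCR → 6-FAM extension → HpaI → CE. Bidirectional fit vs DMSO.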

[11] = molecular target: Paired box protein Pax-6 (Homo sapiens) (UniProt P26367); assay: ATG_Pax6_CIS: Attagene CIS-FACTORIAL HepG2 Assay for human Paired Box 6 (PAX6) (AID 2282956); conditions: HepG2 CIS-FACTORIAL PAX6 reporter transcription, RNA readout; actives raise or lower the signal
In short: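 HepG2 cells transiently transfected with multiplexed cis-promoter reporter units (endogenous TF activity) were dosed for 24 h. Reporter mRNA was quantified by RT-PCR, 6-FAM labeling, HpaI digestion and capillary electrophoresis; bidirectional fitting versus DMSO baseline.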

[12] = ATG_PXRE_CIS: Attagene CIS-FACTORIAL HepG2 Assay for human Pregnane X Receptor Element (PXRE) (AID 2282957); conditions: HepG2 Attagene CIS-FACTORIAL PXRE reporter, mRNA; actives raise or lower the signal
In short: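 Cis-element reporter mRNA in human hepatoma HepG2 cells is measured 24 h post-dosing by RT-PCR, primer-extension labeling and capillary electrophoresis; gain or loss of signal is fitted relative to DMSO.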

[13] = ATG_PPRE_CIS: Attagene CIS-FACTORIAL HepG2 Assay for human Peroxisome Proliferator-activated Response Element (PPRE) (AID 2282958); conditions: HepG2 PPRE cis-element reporter, Attagene transcription factor profiling; actives raise or lower the signal
In short: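 Transcript-level reporter induction in transfected HepG2 cells after 24 h chemical exposure, quantified by fluorescence from RT-PCR products separated by capillary electrophoresis.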

[14] = ATG_RORE_CIS: Attagene CIS-FACTORIAL HepG2 Assay for human RAR-related Orphan Receptor Element (RORE) (AID 2282959); conditions: HepG2 Attagene cis-factorial RORE reporter, mRNA; actives raise or lower the signal
In short: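 Multiplexed reporter assay measuring mRNA induction from a cis promoter element in transiently transfected HepG2 cells after 24 h treatment. Detection via RT-PCR and capillary electrophoresis fluorescence; DMSO serves as baseline.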

[15] = ATG_Sox_CIS: Attagene CIS-FACTORIAL HepG2 Assay for human SRY-box transcription factor (SOX) (AID 2282960); conditions: HepG2 Attagene cis-factorial SOX reporter, mRNA; actives raise or lower the signal
In short: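 Cells were transfected with reporter constructs under cis-regulatory promoters, then exposed to chemicals for 24 h. Reporter transcripts were quantified by fluorescence after RT-PCR and capillary electrophoresis; activity was fitted in both directions against DMSO.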

[16] = molecular target: Transcription factor Sp1 (Homo sapiens) (UniProt P08047); assay: ATG_Sp1_CIS: Attagene CIS-FACTORIAL HepG2 Assay for human Specificity Protein 1 (Sp1) (AID 2282961); conditions: HepG2 Sp1 cis-reporter transcription, actives raise or lower the signal
In short: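 Measures mRNA induction of an Sp1-linked reporter in HepG2 cells 24 h post-dosing. Multiplexed reporters read by RT-PCR and capillary electrophoresis; DMSO serves as negative control and baseline.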

[17] = ATG_SREBP_CIS: Attagene CIS-FACTORIAL HepG2 Assay for human Sterol Regulatory Element Binding (SREBP) (AID 2282962); conditions: HepG2 Attagene cis-factorial SREBP reporter, mRNA; actives raise or lower the signal
In short: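 HepG2 cells transiently transfected with multiplexed cis-element reporter units report endogenous transcription factor activity. After 24 h of chemical exposure, reporter mRNA was quantified by RT-PCR, 6-FAM labelling, HpaI digestion and capillary electrophoresis; bidirectional fits used DMSO as baseline.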

[18] = molecular target: Signal transducer and activator of transcription 3 (Homo sapiens) (UniProt P40763); assay: ATG_STAT3_CIS: Attagene CIS-FACTORIAL HepG2 Assay for human Signal Transducer and Activator of Transcription 3 (STAT3) (AID 2282963); conditions: HepG2, Attagene cis-factorial STAT3 reporter transcription; actives raise or lower the signal
In short: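 HepG2 cells transiently transfected with multiple cis-element-driven reporter units report endogenous transcription factor activity. After 24 h compound exposure, reporter mRNA is measured by RT-PCR, 6-FAM labelling, HpaI digestion and capillary electrophoresis. Fitted bidirectionally versus DMSO.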

[19] = ATG_TA_CIS: Attagene CIS-FACTORIAL HepG2 Assay for human TA Basal Promoter (AID 2282964); conditions: HepG2 Attagene CIS-factorial TA basal promoter reporter; actives raise or lower the signal
In short: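 HepG2 cells transiently transfected with multiple reporter units under cis promoter elements, reporting endogenous transcription factor activity; this endpoint tracks the TA basal promoter as background control. Reporter mRNA after 24 h dosing measured by RT-PCR/capillary electrophoresis; bidirectional fits versus DMSO.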

[20] = ATG_GRE_CIS: Attagene CIS-FACTORIAL HepG2 Assay for human Glucocorticoid Response Elements (GRE) (AID 2282947); conditions: HepG2 GRE cis-reporter, Attagene multiplex mRNA; actives raise or lower the signal
In short: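 Transiently transfected HepG2 cells carrying GRE cis-reporter units (endogenous TF activity) dosed 24 h; reporter mRNA quantified by RT-PCR, 6-FAM labelling, HpaI digestion and capillary electrophoresis. Bidirectional fit versus DMSO baseline.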

Measured: AC50

Chain of Hepatocyte nuclear factor 6 (Homo sapiens) (Q9UBC0 whole entry, looked up): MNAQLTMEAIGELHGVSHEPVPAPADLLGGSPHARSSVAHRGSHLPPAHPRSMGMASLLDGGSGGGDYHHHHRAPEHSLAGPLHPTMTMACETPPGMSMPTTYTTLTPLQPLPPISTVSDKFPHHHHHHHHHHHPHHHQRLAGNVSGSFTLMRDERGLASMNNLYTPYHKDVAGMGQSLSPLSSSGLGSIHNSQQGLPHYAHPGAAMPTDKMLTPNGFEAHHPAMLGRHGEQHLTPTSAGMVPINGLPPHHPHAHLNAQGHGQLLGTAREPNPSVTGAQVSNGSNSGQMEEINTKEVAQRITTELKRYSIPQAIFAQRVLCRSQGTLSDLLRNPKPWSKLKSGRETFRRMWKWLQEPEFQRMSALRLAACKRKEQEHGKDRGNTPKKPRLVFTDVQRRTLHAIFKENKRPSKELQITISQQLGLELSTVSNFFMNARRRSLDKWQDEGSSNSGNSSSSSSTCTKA
Chain of Bile acid receptor (Homo sapiens) (Q96RI1 whole entry, looked up): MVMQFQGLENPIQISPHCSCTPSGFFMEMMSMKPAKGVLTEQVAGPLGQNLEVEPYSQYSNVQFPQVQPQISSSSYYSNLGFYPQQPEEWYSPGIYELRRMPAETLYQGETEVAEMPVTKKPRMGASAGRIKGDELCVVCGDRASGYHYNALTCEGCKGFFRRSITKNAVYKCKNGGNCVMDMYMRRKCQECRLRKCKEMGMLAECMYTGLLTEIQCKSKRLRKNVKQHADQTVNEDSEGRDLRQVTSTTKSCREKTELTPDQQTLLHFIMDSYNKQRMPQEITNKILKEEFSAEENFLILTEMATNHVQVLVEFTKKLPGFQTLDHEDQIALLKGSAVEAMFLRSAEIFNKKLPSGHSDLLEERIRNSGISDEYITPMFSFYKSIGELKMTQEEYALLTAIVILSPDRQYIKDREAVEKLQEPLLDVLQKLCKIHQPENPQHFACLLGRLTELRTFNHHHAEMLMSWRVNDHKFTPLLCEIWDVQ
Chain of Heat shock factor protein 1 (Homo sapiens) (Q00613 whole entry, looked up): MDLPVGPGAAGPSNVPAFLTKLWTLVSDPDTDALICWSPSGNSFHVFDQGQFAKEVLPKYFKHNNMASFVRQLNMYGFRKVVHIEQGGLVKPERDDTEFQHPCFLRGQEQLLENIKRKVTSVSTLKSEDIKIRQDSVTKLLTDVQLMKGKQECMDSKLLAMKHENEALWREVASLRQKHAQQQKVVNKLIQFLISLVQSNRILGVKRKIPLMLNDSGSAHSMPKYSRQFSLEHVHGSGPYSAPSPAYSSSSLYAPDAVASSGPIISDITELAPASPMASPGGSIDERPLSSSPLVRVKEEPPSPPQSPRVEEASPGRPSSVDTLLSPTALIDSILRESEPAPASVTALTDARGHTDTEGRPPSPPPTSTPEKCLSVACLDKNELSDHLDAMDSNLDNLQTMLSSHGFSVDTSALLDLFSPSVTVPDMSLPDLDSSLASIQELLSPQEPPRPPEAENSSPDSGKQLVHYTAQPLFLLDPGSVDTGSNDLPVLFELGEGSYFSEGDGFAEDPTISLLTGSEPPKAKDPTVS
Chain of Signal transducer and activator of transcription 3 (Homo sapiens) (P40763 whole entry, looked up): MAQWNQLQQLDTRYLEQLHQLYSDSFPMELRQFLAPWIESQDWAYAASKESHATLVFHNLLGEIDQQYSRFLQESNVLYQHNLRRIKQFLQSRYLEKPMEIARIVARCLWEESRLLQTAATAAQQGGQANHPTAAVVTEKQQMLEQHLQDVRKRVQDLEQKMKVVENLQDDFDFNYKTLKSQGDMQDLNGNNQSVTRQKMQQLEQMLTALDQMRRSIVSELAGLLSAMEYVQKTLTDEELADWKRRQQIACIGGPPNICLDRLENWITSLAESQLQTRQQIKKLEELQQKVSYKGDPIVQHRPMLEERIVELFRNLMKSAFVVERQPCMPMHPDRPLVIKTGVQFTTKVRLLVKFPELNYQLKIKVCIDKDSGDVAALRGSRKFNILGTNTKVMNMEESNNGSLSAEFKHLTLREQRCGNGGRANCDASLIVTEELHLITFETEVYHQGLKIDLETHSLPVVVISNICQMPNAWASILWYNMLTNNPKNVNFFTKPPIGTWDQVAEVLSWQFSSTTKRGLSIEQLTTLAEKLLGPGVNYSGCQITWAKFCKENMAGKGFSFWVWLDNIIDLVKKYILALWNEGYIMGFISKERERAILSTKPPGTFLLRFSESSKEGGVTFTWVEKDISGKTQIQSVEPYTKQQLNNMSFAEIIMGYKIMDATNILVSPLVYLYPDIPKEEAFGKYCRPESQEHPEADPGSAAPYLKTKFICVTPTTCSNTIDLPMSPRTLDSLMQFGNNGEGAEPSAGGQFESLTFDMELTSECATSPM
Chain of Hypoxia-inducible factor 1-alpha (Homo sapiens) (Q16665 whole entry, looked up): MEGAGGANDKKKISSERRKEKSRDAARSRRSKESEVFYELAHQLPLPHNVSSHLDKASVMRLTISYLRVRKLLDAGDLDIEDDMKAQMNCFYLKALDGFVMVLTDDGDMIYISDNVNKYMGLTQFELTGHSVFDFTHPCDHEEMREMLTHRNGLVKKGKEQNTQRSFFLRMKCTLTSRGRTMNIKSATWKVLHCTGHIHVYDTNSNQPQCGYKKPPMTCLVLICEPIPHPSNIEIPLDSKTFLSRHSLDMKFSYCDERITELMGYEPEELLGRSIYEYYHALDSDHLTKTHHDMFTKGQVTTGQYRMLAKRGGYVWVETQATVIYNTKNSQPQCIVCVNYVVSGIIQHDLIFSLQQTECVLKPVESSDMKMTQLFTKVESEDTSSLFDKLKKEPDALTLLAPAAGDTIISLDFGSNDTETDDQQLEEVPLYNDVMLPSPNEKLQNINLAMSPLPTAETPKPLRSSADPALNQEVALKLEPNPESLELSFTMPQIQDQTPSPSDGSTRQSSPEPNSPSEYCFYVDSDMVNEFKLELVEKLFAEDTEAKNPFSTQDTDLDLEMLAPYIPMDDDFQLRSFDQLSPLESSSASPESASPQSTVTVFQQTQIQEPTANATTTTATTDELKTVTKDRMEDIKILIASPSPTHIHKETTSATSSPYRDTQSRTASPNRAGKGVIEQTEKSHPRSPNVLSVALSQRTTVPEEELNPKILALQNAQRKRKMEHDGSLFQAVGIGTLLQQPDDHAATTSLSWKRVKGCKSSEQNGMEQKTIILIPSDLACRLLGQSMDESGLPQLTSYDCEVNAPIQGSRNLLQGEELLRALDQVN
Chain of Transcription factor Sp1 (Homo sapiens) (P08047 whole entry, looked up): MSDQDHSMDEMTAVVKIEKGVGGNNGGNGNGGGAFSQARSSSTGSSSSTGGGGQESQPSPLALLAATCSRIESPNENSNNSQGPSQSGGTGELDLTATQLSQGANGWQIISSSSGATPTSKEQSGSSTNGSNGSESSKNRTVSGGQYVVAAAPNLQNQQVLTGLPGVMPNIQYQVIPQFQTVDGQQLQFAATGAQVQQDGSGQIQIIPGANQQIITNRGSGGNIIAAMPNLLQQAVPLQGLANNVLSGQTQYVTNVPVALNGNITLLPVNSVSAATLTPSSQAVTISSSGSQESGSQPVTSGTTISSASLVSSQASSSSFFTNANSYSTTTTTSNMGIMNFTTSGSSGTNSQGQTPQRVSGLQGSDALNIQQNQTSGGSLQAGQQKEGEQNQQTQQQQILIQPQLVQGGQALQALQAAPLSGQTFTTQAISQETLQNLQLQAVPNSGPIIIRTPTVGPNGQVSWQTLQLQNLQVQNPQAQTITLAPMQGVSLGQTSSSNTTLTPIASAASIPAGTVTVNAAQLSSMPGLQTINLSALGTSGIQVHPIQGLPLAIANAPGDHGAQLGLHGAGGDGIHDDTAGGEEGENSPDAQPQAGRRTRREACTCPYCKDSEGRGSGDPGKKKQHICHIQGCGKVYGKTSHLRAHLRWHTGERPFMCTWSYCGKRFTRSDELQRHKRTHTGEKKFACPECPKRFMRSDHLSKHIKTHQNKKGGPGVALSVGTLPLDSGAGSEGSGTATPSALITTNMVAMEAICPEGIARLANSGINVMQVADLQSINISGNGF
Chain of Paired box protein Pax-6 (Homo sapiens) (P26367 whole entry, looked up): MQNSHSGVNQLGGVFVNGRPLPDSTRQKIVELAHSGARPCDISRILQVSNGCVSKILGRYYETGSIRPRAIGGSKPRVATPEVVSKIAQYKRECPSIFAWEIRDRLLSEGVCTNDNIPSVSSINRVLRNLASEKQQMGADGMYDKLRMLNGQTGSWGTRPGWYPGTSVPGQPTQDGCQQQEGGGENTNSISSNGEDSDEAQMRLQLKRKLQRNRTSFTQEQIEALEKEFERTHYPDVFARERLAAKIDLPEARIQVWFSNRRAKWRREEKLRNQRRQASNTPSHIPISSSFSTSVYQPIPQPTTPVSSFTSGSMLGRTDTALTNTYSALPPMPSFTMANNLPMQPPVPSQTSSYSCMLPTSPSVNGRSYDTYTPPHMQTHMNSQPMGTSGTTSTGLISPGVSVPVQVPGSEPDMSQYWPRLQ

CCCCCc1cccc(=O)o1
active: [12] 25.1 µM
not listed: [20]
inactive: all other assays above

CCC(C)(C)C1CCC(OC)CC1 (configuration not stated)
active: [12] 3.33 µM
not listed: [20]
inactive: all other assays above

CC(=O)c1ccc(O)cc1
active: [12] 100 µM
not listed: [4] | [19]
inactive: all other assays above

O=S(=O)(O)c1cc(S(=O)(=O)O)c2c(N=Nc3ccccc3)c(O)ccc2c1
not listed: [3] | [9] | [13] | [14]
inactive: all other assays above

CC(C)(O)CCc1ccccc1
not listed: [8] | [10] | [11]
inactive: all other assays above

CCCCCCCCOS(=O)(=O)O
active: [13] 31.3 µM
not listed: [3] | [10] | [17]
inactive: all other assays above

c1ccc(Cc2ccccc2)cc1
not listed: [3] | [10] | [13]
inactive: all other assays above

C=C1CC[C@H]2O[C@]2(C)CC[C@@H]2[C@@H]1CC2(C)C
not listed: [4] | [8] | [10] | [19]
inactive: all other assays above

CCCCCCOC(C)=O
not listed: [8] | [9] | [10] | [14]
inactive: all other assays above

CCC(=O)OC/C=C(\C)CCC=C(C)C
active: [12] 44 µM
not listed: [3] | [10] | [19]
inactive: all other assays above

Cc1ccccc1S
active: [2] 55.7 µM | [8] 113 µM | [9] 102 µM | [11] 60.4 µM | [12] 19.7 µM | [15] 103 µM | [16] 80.3 µM | [17] 41.7 µM
not listed: [20]
inactive: all other assays above

CC(=O)c1ccc2ccccc2c1
not listed: [4] | [8] | [9]
inactive: all other assays above

CCCCOC(=O)C(C)OC(=O)CCC (configuration not stated)
not listed: [2] | [10]
inactive: all other assays above

C=CC(O)CCCCC (configuration not stated)
active: [6] 26.9 µM | [11] 58.6 µM | [15] 100 µM
not listed: [3] | [10] | [12] | [17] | [19] | [20]
inactive: all other assays above

c1ccc(OCCOc2ccccc2)cc1
active: [6] 26.4 µM | [13] 0.0167 µM
not listed: [2]
inactive: all other assays above

N=C1N=C(N)c2ccccc21
active: [3] 74.1 µM | [9] 74.5 µM
not listed: [2] | [13]
inactive: all other assays above
